Rows were chosen to be rich in hits. Some 2.7% of all compounds tested hit in one or more screens of this group.
TrxR1 inh: blocks rat thioredoxin reductase 1; O89049; recombinant rTrxR1, NADPH fluorescence consumption, selenite substrate; Potency, µM (highest dose often 114 µM), most hits filed as inhibitors; hit rate 1% among 390,000; AID 588453; also: nearly all actives have a fitted effect of over 65% in size
Target sequence (O89049 whole entry, looked up): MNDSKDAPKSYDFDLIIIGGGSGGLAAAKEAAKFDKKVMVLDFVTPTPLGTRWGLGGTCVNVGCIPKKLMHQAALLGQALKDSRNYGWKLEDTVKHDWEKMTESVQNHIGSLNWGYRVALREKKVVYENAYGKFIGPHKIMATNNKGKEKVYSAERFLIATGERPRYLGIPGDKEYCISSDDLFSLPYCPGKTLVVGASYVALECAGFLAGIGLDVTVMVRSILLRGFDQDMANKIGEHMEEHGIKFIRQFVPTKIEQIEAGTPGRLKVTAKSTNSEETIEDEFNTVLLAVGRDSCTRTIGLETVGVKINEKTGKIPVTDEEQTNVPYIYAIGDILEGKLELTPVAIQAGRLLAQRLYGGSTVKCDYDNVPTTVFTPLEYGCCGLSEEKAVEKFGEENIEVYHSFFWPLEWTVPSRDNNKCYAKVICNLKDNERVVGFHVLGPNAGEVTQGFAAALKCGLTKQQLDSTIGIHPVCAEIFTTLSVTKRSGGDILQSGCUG
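Rat TrxR1 (90 nM in the dispensed reagent) was pre-reduced with 400 uM NADPH for 5 min at room temperature, then incubated with compound for 15 min. After 400 uM selenite was added, NADPH fluorescence (Ex 340/Em 450 nm) was followed for 8 min.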
mIDH1 inhibitor: inhibitors of human mutant IDH1 R132H | O75874 | IDH1-R132H enzyme, NADPH consumption, diaphorase/resazurin fluorescence | Potency, µM (top dose mostly 76.6 µM), most hits filed as inhibitors | hit rate 0.093% among 390,000; also: nearly all actives have a fitted effect of over 65% in size
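IDH1-R132H (0.5 ug/mL) preincubated 30 min with compound, then NADPH (0.016 mM) and alpha-KG (2 mM) added; 80 min at RT, pH 7.5. Remaining NADPH coupled via diaphorase/resazurin to fluorescence (540/590 nm); concentration-response curves normalized to no-enzyme control.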
HEK293 tox: cytotoxicity in counter-screen for GLP-1R inverse agonists. hit rate 0.13% among 410,000. Potency, µM (titrated, usually from 38.3 µM), usual class: inhibitors. AID 624418. HEK293 cAMP-luciferase reporter cells, luminescence, 24 h;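 also: loss of luciferase light is scored as toxicity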
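Here, cytotoxicity is scored as loss of luminescence. The MLSMR collection was tested on cells seeded in medium containing 10% Nu serum, with a 24 hr compound exposure preceded by 12 hours of culture.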
TrxR1 substrate: substrates of rat thioredoxin reductase 1; O89049; purified TrxR1 substrate turnover, NADPH consumption readout; Potency, µM (top dose mostly 114 µM); hit rate 0.01% among 390,000; AID 588456; also: nearly all actives have a fitted effect of over 50% in size
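Rat TrxR1, dispensed at 90 nM, was prereduced with 400 uM NADPH (final) for 5 min at ~22 deg C, then incubated with compound 15 min before 400 uM selenite. A first-read NADPH fluorescence drop versus no-compound background flagged substrates.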
GLP-1R agonist: activates the human GLP-1 receptor | P43220 | HEK293 GLP-1R CRE-luciferase, luminescence, 4-6 h; cells express a hypersensitive GLP-1R form | AID 624172 | Potency, µM (series often up to 45.6 µM), most hits filed as activators | hit rate 0.007% among 380,000
GLP-1R inv ag: GLP-1 receptor (human) inverse agonism; P43220; HEK293 GLP-1R CRE-luciferase, luminescence, 24 h; GLP-1R form is constitutively active; Potency, µM (top dose mostly 38.3 µM), usual class: inhibitors; hit rate 1.6% among 410,000; AID 624417; also: nearly all actives have a fitted effect of over 55% in size
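HEK293 cells stably co-expressing constitutively active GLP-1R and a cAMP-responsive luciferase reporter were seeded in DMEM with 10% Nu serum, given compounds after 12 h, and incubated 24 h at 37 deg C. Luminescence was then read.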
Large screens that a line does not name were inactive. Calls follow the shape of the dose curve; as a rule, active = well fitted curve in the direction sought with a large enough effect; inconclusive = small, poorly fitted or top-dose-only effect, or another doubt; inactive = no such curve, though single readings can be large; an effect the other way counts as inactive or inconclusive.

CNC(=S)N(CCc1c(C)[nH]c2ccc(C)cc12)Cc1ccco1	GLP-1R inv ag 10µM
CCOC(=O)c1cc(-c2ccccc2)n(CCC(=O)Nc2ccc(OC)c(Cl)c2)c1C	GLP-1R inv ag inconclusive (no result: GLP-1R agonist)
O=C(Nc1nnc(-c2ccccc2)s1)C1CCCN(C(=O)c2ccoc2)C1 (configuration not stated)	TrxR1 inh inconclusive (no result: mIDH1 inhibitor, HEK293 tox, GLP-1R agonist, GLP-1R inv ag)
CCOC(=O)c1nc(Nc2ccc(C(=O)OC(C)C)cc2)c2ccccc2n1	none (no result: mIDH1 inhibitor, GLP-1R agonist)
O=C(NC(NNc1ccc([N+](=O)[O-])cc1)(C(F)(F)F)C(F)(F)F)c1ccc(F)cc1	TrxR1 inh 28µM, HEK293 tox inconclusive, GLP-1R inv ag inconclusive
COCCn1c(SCC(=O)Nc2cccc(C)c2C)nc2c(oc3ccccc32)c1=O	none (no result: GLP-1R agonist)
O=C(Nc1nn(Cc2ccc(Cl)cc2)cc1Br)c1ccc(COc2ccccc2Cl)o1	GLP-1R inv ag 5µM
COc1ccccc1C(=O)NC(=O)Nc1ccc(-c2cc(C(F)(F)F)nn2-c2ccccc2)cc1	none (no result: mIDH1 inhibitor, GLP-1R agonist)
CCOC(=O)c1cccc(NC(=O)c2ccc3c(Cl)c4c(nc3c2)CCC4)c1	none
CCOc1cccc(CC(=O)N2CCc3c([nH]c4ccccc34)C2c2ccc(C)cc2)c1OCC (configuration not stated)	GLP-1R inv ag 10µM (no result: GLP-1R agonist)
Cc1ccc(S(=O)(=O)N[C@H](C(=O)Oc2ccc3c(C(F)(F)F)cc(=O)oc3c2)c2ccccc2)cc1	none
O=c1c(O)c(-c2ccc(O)cc2O)oc2cc(O)cc(O)c12	TrxR1 inh 7.08µM (no result: mIDH1 inhibitor, HEK293 tox, GLP-1R agonist, GLP-1R inv ag)
COc1ccc(CCNCC(=O)Nc2ccc(C)c(S(=O)(=O)N(C)C)c2)cc1OC	none
CNc1nc(SCc2ccccc2Cl)nc2c1CCCC2	GLP-1R inv ag 10µM
N#CC(C#N)=Cc1cn(-c2ncc(C(F)(F)F)cc2Cl)c2ccccc12	TrxR1 inh 16µM, GLP-1R inv ag 7.9µM
COc1ccc(-n2c(-c3ccc(Cl)cc3)cc3c2CC(C)(C)CC3=O)c(OC)c1	GLP-1R inv ag inconclusive (no result: GLP-1R agonist)
O=C1CC(c2ccccc2)=C(c2ccccc2)C1c1ccccc1 (configuration not stated)	GLP-1R inv ag 14µM
CC(C)(C)c1ccc(-c2nnc(SCCC#N)n2C2CCCC2)cc1	GLP-1R inv ag 10µM
CCOC(=O)c1ccc(N2C(=O)c3[nH]nc(-c4ccc(C)cc4)c3C2c2ccc(O)c(OCC)c2)cc1 (configuration not stated)	GLP-1R inv ag inconclusive
CC(=O)OCCCNc1cc(SCc2ccco2)c2nonc2c1[N+](=O)[O-]	TrxR1 inh 2.5µM, GLP-1R inv ag inconclusive
COC(=O)c1ccccc1NC(=O)N1c2ccccc2Sc2ccccc21	GLP-1R inv ag 10µM
C#CCOCCOCCOCCNc1nc(N2CCN(C(=O)[C@H](CCCCN)n3cc(CC(C)O)nn3)CC2)nc(N2CCN(C(=O)[C@H](Cc3ccc(O)cc3)n3cc(CCO)nn3)CC2)n1 (some centres not stated)	none
CCc1ccc(S(=O)(=O)Nc2ccc(O)c3c(=O)cc(-c4ccccc4Cl)oc23)cc1	GLP-1R inv ag inconclusive
O=C(Nc1cccc2c1CCCC2)c1cc([N+](=O)[O-])ccc1Cl	HEK293 tox inconclusive, GLP-1R inv ag 3.16µM
O=C(OCC(=O)N(Cc1ccccc1)Cc1ccccc1)c1ccccc1NCCO	GLP-1R inv ag 5.6µM
Cc1ccccc1C(=O)c1cccn1CC(=O)NCCCN1CC(C)CC(C)C1 (configuration not stated)	GLP-1R inv ag inconclusive
Cc1cccc(CNC(=O)Cc2ccc(NC(=O)N3CCCCc4ccccc43)cc2)c1	GLP-1R inv ag inconclusive (no result: GLP-1R agonist)
CCOC(=O)N1CCC(NC(=O)c2ccc3c(c2)N=C(C)c2c(C)ccc(C)c2S3)CC1	HEK293 tox inconclusive, GLP-1R inv ag inconclusive
CC1=C(C(=O)OC2CCCC2)C(c2cccc(Cl)c2Cl)CC(=O)N1 (configuration not stated)	GLP-1R inv ag inconclusive
CCCCCCCCCCCCCCCCN	none (no result: TrxR1 inh, mIDH1 inhibitor, HEK293 tox, TrxR1 substrate, GLP-1R inv ag)
O=C(O)c1ccccc1NC(c1ccccc1)c1ccc(Cl)cc1 (configuration not stated)	GLP-1R inv ag 11.2µM
N#CC1=C(N)C(C#N)(C#N)C(c2cccnc2)C2CC(c3ccccc3)CC=C12 (configuration not stated)	TrxR1 inh inconclusive, mIDH1 inhibitor 13.1µM, GLP-1R inv ag inconclusive
COc1ccc(-c2[nH]c3ccccc3c2SCCN)cc1	HEK293 tox inconclusive, GLP-1R inv ag 2µM
CC1CCC2(CC1)NC(=O)N(CC(=O)N(Cc1ccccc1)C(C)(C)C)C2=O (configuration not stated)	none
CCCC(CCC)C(N)=O	none (no result: TrxR1 inh, mIDH1 inhibitor, HEK293 tox, TrxR1 substrate, GLP-1R inv ag)
CCOc1ccc(C(=O)NCc2nnnn2-c2ccc(C)c(C)c2)cc1OCC	none (no result: GLP-1R agonist)
O=C(/C=C/c1cc(Br)ccc1O)c1ccco1	TrxR1 inh 35µM, HEK293 tox inconclusive, GLP-1R inv ag inconclusive
Cc1ccc(-c2nc(S(=O)(=O)c3ccc(C)cc3)c(N(C)C)o2)cc1	TrxR1 inh 25µM
O=C(Cn1cc(SCc2ccc(C(F)(F)F)cc2)c2ccccc21)N1CCCC1	GLP-1R inv ag inconclusive (no result: GLP-1R agonist)
O=c1cc(-c2ccccc2)n2c(SCc3ccc([N+](=O)[O-])cc3)nnc2[nH]1	none (no result: GLP-1R agonist)
CNC(=O)c1c(NC(=O)c2ccc(S(=O)(=O)N3CCCc4ccccc43)cc2)sc2c1CCN(C)C2	GLP-1R inv ag 4.5µM
O=C(COc1ccc(/C=N/NC(=O)c2cc3ccccc3o2)cc1Cl)Nc1ccccc1	HEK293 tox inconclusive, GLP-1R inv ag 4.5µM
NC1(C(=O)O)CSSC1	HEK293 tox 11µM, GLP-1R inv ag inconclusive
CCOC(=O)c1ccc(N2C(=O)c3[nH]nc(-c4ccc(C)cc4)c3C2c2cccs2)cc1 (configuration not stated)	HEK293 tox inconclusive, GLP-1R inv ag 8.9µM
CCOC(=O)c1cc(-c2ccccc2)n(CCC(=O)Nc2ccc(C(F)(F)F)cc2)c1C	HEK293 tox inconclusive, GLP-1R inv ag 7.1µM (no result: GLP-1R agonist)
CCCC(O)(CCN1CCCCC1)c1ccc(OCC)cc1 (configuration not stated)	TrxR1 inh 50.1µM
CN(C)c1ccc(/C=C/c2cc(Cl)nc3ccccc23)cc1	none (no result: mIDH1 inhibitor, HEK293 tox, GLP-1R agonist, GLP-1R inv ag)
Cc1cc(C)c(C(=O)NC2CC(C)(C)Cc3c2cnn3-c2ccccc2)o1 (configuration not stated)	GLP-1R inv ag 10µM
CC(C)=CCCC(C)CN1CCC(N2CCC(C(=O)N3CCOCC3)CC2)CC1 (configuration not stated)	GLP-1R inv ag 2.51µM
CC(Cl)C(=O)NC(=O)NC12CC3CC(CC(C3)C1)C2 (configuration not stated)	GLP-1R inv ag inconclusive
CN(CC(=O)Nc1cccc(F)c1)C(=O)c1ccc(C(=O)c2ccccc2)cc1	GLP-1R inv ag inconclusive
COc1cc(Cl)cc(C(c2c(C(=O)O)[nH]c3ccccc23)c2c(C(=O)O)[nH]c3ccccc23)c1O	TrxR1 inh inconclusive
